3T3 cytotox: Cytotoxic Profiling in NIH 3T3 Cell Line of Diverse Libraries Using Quantitative High-Throughput Screening | NIH 3T3 viability, CellTiter-Glo ATP luminescence, 48-72 h | Potency, µM (titrated, usually from 96.7 µM), inactives show at the top dose activity change, negative = cytotoxicity, hits mostly inhibitors | hit rate 4.3% among 94,000 | AID 1345082, 2018; further: nearly all actives have a fitted effect of over 55% in size
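ATP-dependent luminescence (CellTiter-Glo) served as the viability signal for NIH 3T3 cells treated with compound for 48 or 72 hr at 37 °C.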
hNpr1 antagonist: Natriuretic polypeptide receptor (hNpr1) antagonism - Primary qHTS; HEK293 hNpr1 GloSensor cGMP, ANP-stimulated luminescence; Potency, µM (doses to about 46.3 µM), for inactives: top-dose activity change, negative = inhibition, usual class: inhibitors; hit rate 1.6% among 76,000; calls by dose curve; further: nearly all actives have a fitted effect of over 60% in size
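HEK293 cells stably expressing human Npr1 and cGMP GloSensor pGS-40F, loaded 2 h with 2% GloSensor reagent, given compound 30 min at room temperature. Luminescence read before and 20 min after 0.1 nM hNppA.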
HEK cytotox: Cytotoxic Profiling in HEK 293 Cell Line of Diverse Libraries Using Quantitative High-Throughput Screening; Potency, µM (highest dose often 115 µM), inactives show top-dose activity change, negative = cytotoxicity, most hits filed as inhibitors; HEK 293 viability, ATP luminescence (CellTiter-Glo), 48-72 h; hit rate 6.6% among 94,000; AID 1345083, 2018; further: nearly all actives have a fitted effect of over 60% in size
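Cytotoxicity was scored by loss of ATP-coupled luminescence (CellTiter-Glo) in HEK 293 cells. Compound treatment ran 48 or 72 hr at 37 degree Celsius, 5% CO2, 95% humidity.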
Luciferase inh: Firefly luciferase inhibition profiling of diverse chemical library using quantitative high-throughput screening; Luciferin 4-monooxygenase (Photinus pyralis), P08659; purified P. pyralis luciferase, luminescence, biochemical; Potency, µM (series often up to 115 µM), most hits filed as inhibitors; hit rate 2.5% among 76,000; AID 1347043, 2019; further: nearly all actives have a fitted effect of over 65% in size
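Cell-free enzyme assay, 10nM P. pyralis luciferase, luciferin and ATP each at 10uM. Inhibition profiled over a 6-point titration, read as luminescence.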
Active calls of the source: *; i = inactive; u = inconclusive; x = not tested or not shown; [ ] = dose if it differs, or a comment. Shown are actives, neighbours in structure and some others; about 11% of the full set was active somewhere. Unless noted, the call rests on the fitted dose curve; in most records, active means well fitted curve in the direction sought with a large enough effect; inconclusive means small, poorly fitted or top-dose-only effect, or another doubt; inactive means no such curve, though single readings can be large; an effect the other way counts as inactive or inconclusive. On the % scale 0 is the no-effect control and ±100 the full control effect; potency means the concentration at half of the fitted maximal effect.

SMILES	3T3 cytotox	hNpr1 antagonist	HEK cytotox	Luciferase inh
O=C(Nc1ccccc1)Nc1ccc([C@H]2OCC(=O)N(Cc3ccccc3)[C@@H]2CO)cc1	89µM*	-17%[70.6 µM]	71µM*	u
O=C(c1ccncc1)N1CCN(Cc2ccccc2-c2cccnc2)CC1	-40%	x	-18%	x
CCN1CCN(CCNC(=O)c2cn3ccnc(-c4ccc(OC)cc4)c3n2)CC1	-8%	-1%	-27%	i
Cc1nn(-c2ccc(C(F)(F)F)cc2)c(C)c1[C@@H]1C=C[C@@H](NC(=O)CCC(=O)O)C1	u	0%[70.6 µM]	u	u
O=C(c1cc(-c2cccc(C(F)(F)F)c2)c2nncn2n1)N1CCC(c2ccccc2)CC1	u	x	25µM*	x
CC1(C(=O)NCc2cccnc2)CCc2cnc(NCc3ccccc3)nc21 (stereo not drawn)	35µM*	-2%[70.6 µM]	-26%[172 µM]	i
COCC1CN(C2CCC2)CC12CCN(C(=O)c1cccc(C)c1)CC2 (stereo not drawn)	-20%	1%	u	i
CS(=O)(=O)c1ccc(CN2C[C@@H]3C[C@H]2C(=O)N(Cc2ccc(OC(F)(F)F)cc2)c2ccccc2O3)cc1	32µM*	-28%	32µM*	i
CC(=O)NC1(C)CCN(Cc2cccc(-c3ccc(N4CCOCC4)cc3)c2)C1 (stereo not drawn)	-24%[138 µM]	4µM*	u	5.6µM*
C=CCOC(=O)C1=C(C)N=C2SC=C(CC(=O)N3CCOCC3)N2C1c1ccc(C)cc1C (stereo not drawn)	-15%	u	u	u
CC1=C[C@@H](CNCc2cccnc2)[C@H](C(C)C)C[C@H]1Cc1nnc(-c2ccc([N+](=O)[O-])cc2)o1	32µM*	u	11µM*	i
COc1ccc(N2Cc3c(NCC4CCCCCC4)ncnc3N(C)CC2=O)cc1	u	-2%	79µM*	i
COc1ccc(OCC2(C)COc3ccc(C(=O)N(C)Cc4ccccc4)cc3N2)cc1 (stereo not drawn)	u	-22%[70.6 µM]	u	i
CCc1nc2c(c(-c3ccc(Cl)cc3)n1)CCN(C(=O)c1ccc(C)cc1)CC2	u	0%	u	i
Cc1ccc(S(=O)(=O)N2CCN(C3CCN(C)C3=O)CC2)cc1C (stereo not drawn)	-1%	0%	-2%	i
O=C(NC1CC1)c1ccc2nc(-c3cccnc3Cl)oc2c1	-30%	x	-25%	x
CNC(=O)c1cc(-c2cnn(C)c2)cc2c1OCCN2Cc1cccnc1	40µM*	2%[70.6 µM]	i	i
Cc1cn2nc(C(=O)NCCCc3ccccc3)cc2c(=O)[nH]1	-25%	15%	-24%	14µM*
CN(C)C(=O)NC1CCN(c2ccc3nnc(C4CC4)n3n2)CC1	-8%[138 µM]	x	-1%[172 µM]	x
O=C(NCc1nnc2c(-c3nc(C4CC4)no3)cccn12)c1cccc(Cl)c1	u	-12%	-23%	i
CN(Cc1ccncc1)Cc1cccc(C(F)(F)F)c1	-33%[138 µM]	x	-20%[172 µM]	x
Cc1cccc(S(=O)(=O)N2CCc3c(C(=O)NCCN4CCCCC4)cccc32)c1	u	-3%	u	i
Cn1ncc2c(N3CCN(S(N)(=O)=O)CC3)nc(-c3cccnc3)nc21	40µM*	5%	u	i
O=C(Nc1ccc(OC(F)(F)F)cc1)c1cc(-c2ccc[nH]2)n[nH]1	25µM*	1%	13µM*	u
CC[C@H]1CN(C(C)=O)CC[C@H]1CC(=O)Nc1nccs1	100µM*	-20%[70.6 µM]	112µM*	i
SMILES	3T3 cytotox	hNpr1 antagonist	HEK cytotox	Luciferase inh
CN(Cc1ccc(F)cc1)S(=O)(=O)c1cccs1	-27%[138 µM]	6%[70.6 µM]	79µM*	i
O=C(Cn1nc2c(cc1=O)CCCCC2)NCCn1ccc2c(Cl)cccc21	u	-22%	79µM*	i
COC[C@@H]1CN(S(=O)(=O)c2cccc(C)c2)C[C@H]1c1ccncc1	-20%	0%	-14%	i
COc1ccc(Nc2ccnc(N3CCC(C(=O)NCC(F)(F)F)CC3)n2)cc1	u	x	79µM*	x
O=C(Nc1ccc(F)cc1)N1CCC(N2CC3CC(C2)[C@H]2CCCC(=O)N2C3)CC1 (stereo partly drawn)	-10%	-1%	-5%	i
COc1ccc(CCC(=O)N2CCC3(CC2)CC(Cc2nc(-c4cccnc4)no2)CCO3)cc1 (stereo not drawn)	u	u	u	i
OCC1(CCCc2ccccc2)CCN(Cc2ccc(-n3cccn3)cc2)CC1	40µM*	u	u	i
N#Cc1ccc(C(=O)N2CCC3(CC2)NC(=O)N(Cc2ccc(Cl)cc2)C3=O)cc1	16µM*	u	u	i
COc1ccccc1-c1ccc(CN2CCCCC2C(=O)N2CCOCC2)cc1 (stereo not drawn)	-38%	x	u	x
COc1ccc(-c2cnc3[nH]cc(CC(=O)Nc4ccncc4)c3c2)cc1	32µM*	u	u	i
O=C(NCc1nnc2n1C(C(=O)N1CCCC1)CC2)c1ccc(Cl)cc1Cl (stereo not drawn)	4%	x	i	x
CCOC(=O)C1CCCN(C(=O)c2ccc3nc(-c4ccncc4)oc3c2)C1 (stereo not drawn)	u	x	45µM*	x
CN1Cc2ccc(NCc3ccccc3)nc2C(C)(C(=O)NCCCn2ccnc2)C1 (stereo not drawn)	u	-2%[70.6 µM]	u	i
O=C(Nc1nc2c(s1)CCC2)C1CC(=O)N(c2n[nH]c3cc(Br)ccc23)C1 (stereo not drawn)	18µM*	-27%	u	i
CCOc1cccc(CNC(=O)c2ccc(CN3C(=O)NC4(CCOCC4)C3=O)cc2)c1	-15%	-25%	u	i
COc1ccc(F)cc1-c1ccc(CN2CCC(NC(=O)c3ccc(NC(C)=O)cc3)C2)cc1 (stereo not drawn)	20µM*	x	u	x
CCc1ccc(N2CC(c3noc(-c4ccc(OC)cc4)n3)CC2=O)cc1 (stereo not drawn)	u	0%	u	i
O=C(NC1CCCCC1)O[C@@H]1CO[C@H]2[C@@H]1OC[C@@H]2n1nnnc1Sc1ccccc1	u	-11%[70.6 µM]	100µM*	i
CCOC(=O)NC1CCCN(Cc2cccc(-c3ccc(C)c(Cl)c3)c2)C1 (stereo not drawn)	u	x	40µM*	x
